Laboratory results taken from PubChem BioAssay.
Values joined by “and” are separate entries in the source; they are usually repeats but may differ in a detail not shown here. Equal entries are not always repeated. Unmarked numbers belong to inactive results. Active and inactive are the calls of the source. Unless noted, no stated cut-off is given here; in the data, active means inhibition above about 30%; inactive means the rest.

How the values were obtained:
[1] = molecular target: Nuclear receptor coactivator 3 (Homo sapiens) (UniProt Q9Y6Q9); test: SRC3 coactivator transcriptional activity inhibitors, confirmation, cell-based, luminescence, quadruplicate (AID 588792;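 active means mean inhibition over 43.08%, the solvent-only control mean plus 3 SD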;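 further: 0% = DMSO treated cells and 100% = gossypol at 36 µM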); details: HEK293 GAL4-SRC3 luciferase reporter, at 3.6 µM, active compounds read high
[2] = tested on: transactivating tegument protein VP16 (Human herpesvirus 1), Gal4-VP16 luciferase reporter; test: VP16 transactivation inhibitors, counter-screen for SRC3 inhibitor project, cell-based, luminescence, high throughput (AID 588794); details: mammalian cells, VP16-driven luciferase reporter luminescence; at 3.6 µM; active compounds read high
[3] = StAR promoter reporter inhibitors, counter-screen for LRH-1 inverse agonist project, cell-based, luminescence, high throughput (AID 651611; in the data active means inhibition above about 28%); details: StAR promoter luciferase reporter counterscreen, at 3.6 µM, active compounds read high
[4] = molecular target: Nuclear receptor subfamily 5 group A member 2 (Homo sapiens) (UniProt O00482); test: LRH-1 (NR5A2) inverse agonists, retest, confirmation, cell-based, luminescence (AID 651613; in the data active means inhibition above about 42%;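 further: HEK293T cells co-transfected with LRH-1 and StAR promoter luciferase reporter; 0% = vehicle wells and 100% = parental cells lacking receptor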); details: cell-based LRH-1 luciferase reporter, inverse agonism; at 3.6 µM; active compounds read high
[5] = molecular target: Steroidogenic factor 1 (Homo sapiens) (UniProt Q13285); test: SF1 (NR5A1) inverse agonists, counter-screen for LRH-1 inverse agonist project, cell-based, luminescence, high throughput (AID 651614; in the data active means inhibition above about 44%;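 further: cells cotransfected with StAR promoter reporter and SF1 expression vector; 0% = vehicle on cells with receptor and 100% = vehicle on cells lacking receptor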); details: cell-based SF1 luciferase reporter, at 3.6 µM, active compounds read high
[6] = VP16 transactivation reporter inhibitors, counter-screen for LRH-1 inverse agonist project, cell-based, luminescence, high throughput (AID 651615; in the data active means inhibition above about 33%); details: Gal4-VP16 luciferase reporter cells, at 3.6 µM, active compounds read high
[7] = tested on: transactivating tegument protein VP16 (Human herpesvirus 1); test: VP16 transactivation reporter inhibitors, counter-screen for SRC2 inhibitor project, cell-based, luminescence, single concentration (AID 652007; in the data active means inhibition above about 36%); details: cell-based VP16 transactivation luciferase reporter, at 8.9 µM, active compounds read high
[8] = molecular target: Nuclear receptor coactivator 2 (Homo sapiens) (UniProt Q15596); test: SRC2 coactivator transcriptional activity inhibitors, confirmation, cell-based, luminescence, HEK293, triplicate (AID 652008;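 active means mean inhibition above 46.5%, the solvent-only control mean plus 3 SD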;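 further: 0% = DMSO-treated cells and 100% = Gossypol at 36 µM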); details: HEK293 GAL4-SRC2 luciferase reporter, at 8.9 µM, active compounds read high
Nuclear receptor coactivator 2 (Homo sapiens), sequence (Q15596 whole entry, looked up, the tested form may be a part): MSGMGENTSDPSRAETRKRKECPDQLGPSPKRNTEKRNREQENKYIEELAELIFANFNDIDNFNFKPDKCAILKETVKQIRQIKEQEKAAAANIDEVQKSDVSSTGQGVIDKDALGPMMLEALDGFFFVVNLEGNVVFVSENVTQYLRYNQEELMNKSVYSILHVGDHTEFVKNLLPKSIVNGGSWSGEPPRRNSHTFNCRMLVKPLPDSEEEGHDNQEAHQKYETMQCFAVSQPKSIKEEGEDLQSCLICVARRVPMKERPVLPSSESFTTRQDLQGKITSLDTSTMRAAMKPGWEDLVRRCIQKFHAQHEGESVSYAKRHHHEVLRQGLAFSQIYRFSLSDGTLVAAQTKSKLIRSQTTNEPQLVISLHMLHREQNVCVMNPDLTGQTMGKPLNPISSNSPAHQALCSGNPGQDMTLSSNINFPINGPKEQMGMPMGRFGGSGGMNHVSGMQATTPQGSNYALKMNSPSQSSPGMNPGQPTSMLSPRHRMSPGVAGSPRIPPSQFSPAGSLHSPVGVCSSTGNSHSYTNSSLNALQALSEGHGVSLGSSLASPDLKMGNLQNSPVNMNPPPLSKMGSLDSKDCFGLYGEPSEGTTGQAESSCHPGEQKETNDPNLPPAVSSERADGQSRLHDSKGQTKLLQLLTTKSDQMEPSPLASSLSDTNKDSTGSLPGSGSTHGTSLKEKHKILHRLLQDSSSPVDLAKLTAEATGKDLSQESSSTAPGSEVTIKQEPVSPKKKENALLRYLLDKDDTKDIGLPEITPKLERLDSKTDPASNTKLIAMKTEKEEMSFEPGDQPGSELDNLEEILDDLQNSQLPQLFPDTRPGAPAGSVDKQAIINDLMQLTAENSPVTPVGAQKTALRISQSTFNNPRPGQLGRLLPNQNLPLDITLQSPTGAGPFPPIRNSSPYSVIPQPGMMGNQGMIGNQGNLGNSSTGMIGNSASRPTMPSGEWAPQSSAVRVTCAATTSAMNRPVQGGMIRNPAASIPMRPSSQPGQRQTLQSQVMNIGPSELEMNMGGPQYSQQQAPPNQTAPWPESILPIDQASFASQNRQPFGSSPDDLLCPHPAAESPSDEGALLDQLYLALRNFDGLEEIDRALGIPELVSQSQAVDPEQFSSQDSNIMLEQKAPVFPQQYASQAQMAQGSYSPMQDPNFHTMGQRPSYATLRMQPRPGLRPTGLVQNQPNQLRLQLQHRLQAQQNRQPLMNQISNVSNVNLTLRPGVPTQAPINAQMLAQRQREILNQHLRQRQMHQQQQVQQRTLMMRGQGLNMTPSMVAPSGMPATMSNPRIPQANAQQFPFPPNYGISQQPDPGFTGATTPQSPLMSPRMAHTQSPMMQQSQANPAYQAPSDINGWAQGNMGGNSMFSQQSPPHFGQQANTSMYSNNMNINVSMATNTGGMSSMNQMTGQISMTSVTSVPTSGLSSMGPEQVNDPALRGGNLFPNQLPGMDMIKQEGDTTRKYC

Steroidogenic factor 1 (Homo sapiens), sequence (Q13285 whole entry, looked up, the tested form may be a part): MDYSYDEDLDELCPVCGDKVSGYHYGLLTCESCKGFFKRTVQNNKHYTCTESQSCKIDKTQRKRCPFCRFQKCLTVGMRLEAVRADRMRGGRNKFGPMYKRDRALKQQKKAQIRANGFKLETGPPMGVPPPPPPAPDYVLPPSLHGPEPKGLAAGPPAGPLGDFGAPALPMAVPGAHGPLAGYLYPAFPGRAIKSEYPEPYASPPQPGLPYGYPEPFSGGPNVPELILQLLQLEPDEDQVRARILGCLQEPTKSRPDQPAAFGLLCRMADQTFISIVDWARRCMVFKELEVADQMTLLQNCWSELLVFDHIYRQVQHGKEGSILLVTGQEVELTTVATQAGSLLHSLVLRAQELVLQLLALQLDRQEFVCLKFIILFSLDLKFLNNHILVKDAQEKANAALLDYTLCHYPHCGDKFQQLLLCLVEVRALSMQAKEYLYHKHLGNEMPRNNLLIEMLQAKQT
Nuclear receptor coactivator 3 (Homo sapiens), sequence (Q9Y6Q9 whole entry, looked up, the tested form may be a part): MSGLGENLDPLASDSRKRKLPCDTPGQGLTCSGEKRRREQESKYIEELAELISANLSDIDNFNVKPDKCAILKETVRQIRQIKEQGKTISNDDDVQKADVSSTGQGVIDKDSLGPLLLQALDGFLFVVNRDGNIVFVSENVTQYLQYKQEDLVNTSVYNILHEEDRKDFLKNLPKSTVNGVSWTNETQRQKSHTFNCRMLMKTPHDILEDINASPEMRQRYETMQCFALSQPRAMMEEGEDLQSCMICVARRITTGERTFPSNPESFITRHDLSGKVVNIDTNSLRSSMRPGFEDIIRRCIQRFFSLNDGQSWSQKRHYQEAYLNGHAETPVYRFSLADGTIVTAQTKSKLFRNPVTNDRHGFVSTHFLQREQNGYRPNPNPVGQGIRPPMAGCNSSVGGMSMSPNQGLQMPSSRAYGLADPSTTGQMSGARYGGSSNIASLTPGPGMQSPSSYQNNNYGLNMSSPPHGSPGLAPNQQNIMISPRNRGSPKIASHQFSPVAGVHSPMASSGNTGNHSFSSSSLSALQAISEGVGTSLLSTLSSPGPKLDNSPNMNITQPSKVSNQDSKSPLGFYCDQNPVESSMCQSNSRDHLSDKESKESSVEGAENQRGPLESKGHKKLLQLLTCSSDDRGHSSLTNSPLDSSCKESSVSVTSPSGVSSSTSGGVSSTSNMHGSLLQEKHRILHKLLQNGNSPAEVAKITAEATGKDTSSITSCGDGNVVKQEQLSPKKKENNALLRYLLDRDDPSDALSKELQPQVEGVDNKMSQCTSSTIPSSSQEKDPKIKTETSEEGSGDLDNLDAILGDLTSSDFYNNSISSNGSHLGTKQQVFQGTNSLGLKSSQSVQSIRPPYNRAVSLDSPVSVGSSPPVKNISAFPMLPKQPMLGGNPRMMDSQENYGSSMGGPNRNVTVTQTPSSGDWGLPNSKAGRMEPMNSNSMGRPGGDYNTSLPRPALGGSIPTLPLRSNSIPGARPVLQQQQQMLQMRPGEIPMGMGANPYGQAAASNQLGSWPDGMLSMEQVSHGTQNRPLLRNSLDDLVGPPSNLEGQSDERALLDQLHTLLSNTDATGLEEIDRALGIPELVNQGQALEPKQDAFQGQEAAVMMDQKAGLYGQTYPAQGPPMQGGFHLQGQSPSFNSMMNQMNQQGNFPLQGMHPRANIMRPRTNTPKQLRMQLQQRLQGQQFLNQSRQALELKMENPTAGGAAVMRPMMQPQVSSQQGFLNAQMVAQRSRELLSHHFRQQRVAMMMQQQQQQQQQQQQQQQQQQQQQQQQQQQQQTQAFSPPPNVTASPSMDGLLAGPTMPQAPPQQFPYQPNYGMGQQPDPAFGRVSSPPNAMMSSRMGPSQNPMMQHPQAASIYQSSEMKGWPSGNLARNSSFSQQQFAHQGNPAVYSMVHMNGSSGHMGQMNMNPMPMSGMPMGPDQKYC
Nuclear receptor subfamily 5 group A member 2 (Homo sapiens), sequence (O00482 whole entry, looked up): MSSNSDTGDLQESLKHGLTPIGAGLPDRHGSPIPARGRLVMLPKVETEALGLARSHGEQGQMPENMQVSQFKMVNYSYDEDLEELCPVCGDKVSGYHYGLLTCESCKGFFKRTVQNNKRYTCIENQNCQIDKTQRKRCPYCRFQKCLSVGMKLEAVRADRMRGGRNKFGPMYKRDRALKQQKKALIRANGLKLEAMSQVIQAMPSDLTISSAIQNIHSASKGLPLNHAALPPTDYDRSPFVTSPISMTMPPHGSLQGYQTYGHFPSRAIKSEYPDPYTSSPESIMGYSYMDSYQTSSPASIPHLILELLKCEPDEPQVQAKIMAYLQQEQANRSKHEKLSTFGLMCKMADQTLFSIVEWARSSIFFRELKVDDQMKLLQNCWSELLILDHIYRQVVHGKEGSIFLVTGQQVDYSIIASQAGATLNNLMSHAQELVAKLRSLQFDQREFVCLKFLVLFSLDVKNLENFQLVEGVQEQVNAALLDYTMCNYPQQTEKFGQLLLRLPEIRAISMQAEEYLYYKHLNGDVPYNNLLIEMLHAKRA

Compound	inhibition [1]	inhibition [2]	inhibition [3]	inhibition [4]	inhibition [5]	inhibition [6]	inhibition [7]	inhibition [8]
Cc1ccc(S(=O)(=O)Nc2cc(Cl)c(O)c3ncccc23)cc1	28.2%	24.5%	48.1% (active)	72.1% (active)	62.2% (active)	62% (active)		
COc1ccc(-c2n(Cc3ccccc3)c3ccccc3[n+]2Cc2ccccc2)cc1	64% (active)	66.2% (active)	76.3% (active)	109% (active)	90.3% (active)	94.4% (active)		
COc1ccc(OC)c(NC(=O)c2nnn(Cc3ccccc3C)c2N)c1	4.83%	29.9% (active)	20.2%	44.5% (active)	52.9% (active)	57.3% (active)		
COc1cc(/C=N/NC(N)=S)cc(Br)c1OCc1ccccc1F	54.7% (active)	14.2%	33.5% (active)	74.1% (active)	70.8% (active)	40.5% (active)		
COc1ccc(-c2n(CC(=O)OC3CC(C)CCC3C(C)C)c3ccccc3[n+]2C)cc1 (centres undefined)	57.5% (active)	61.3% (active)	59.1% (active)	110% (active)	79.5% (active)	92.9% (active)		
Cc1ccnc(NC(=O)CCCOc2cc(=O)n(C)c3ccccc23)c1	3.13% and 25%	-1.88% and -14.4%	61% (active) and 59.3% (active)	91.4% (active) and 81.7% (active)	67.8% (active) and 59.8% (active)	23.5% and 8.09%		
CCN(CC)c1ccc(/C=N/NC(=O)c2cccc(S(=O)(=O)N3CCOCC3)c2)c(O)c1	60% (active)	61.7% (active)	79.2% (active)	96.4% (active)	82.6% (active)	64.8% (active)		
O=C(Nc1ccccc1)Nc1cc(OCC(F)(F)F)cc(OCC(F)(F)F)c1	21.7%	20.5%	22.9%	71.3% (active)	54.7% (active)	54.3% (active)		
CCOC(=O)C(=CNc1ccc(NC2=NCC(C)S2)cc1)C(=O)OCC (centres undefined)	60.3% (active)	24.9%	-39.4%	69.1% (active)	70.9% (active)	36.8% (active)		
C=C1C(=O)[C@]23C[C@H]1CCC2[C@@]1(C)C(C[C@@H]3O)[C@](C)(C(=O)OC)CC[C@@H]1OC(C)=O (some centres undefined)	62.7% (active)	44.9% (active)	61.7% (active)	70.7% (active)	80.6% (active)	76.2% (active)	83.2% (active)	99% (active)
CCN1/C(=C\c2ccc3cc(C)ccc3[n+]2CC)Sc2cc(C)c(C)cc21	34.9%	57.5% (active)	32.8% (active)	82.5% (active)	72.8% (active)	65.6% (active)		
C=CS(=O)(=O)N(Cc1ccccc1Br)[C@H](CO)Cc1ccccc1	24.3%	0.02%	20.1%	32.2%	48.7% (active)	23.2%		
CCC(C)(C)c1ccc(OCCCC[n+]2ccccc2)c(C(C)(C)CC)c1	26.1%	37.4% (active)	16.3%	64% (active)	55.6% (active)	60.8% (active)		
CCOc1cc(/C=C2\N=C(SC(C)C(N)=O)N(c3ccc(OC(F)F)cc3)C2=O)ccc1O (centres undefined)	27.6%	58% (active)	59.3% (active)	65.4% (active)	73% (active)	73.1% (active)		
O=[N+]([O-])c1ccc(O)c(/C=N/Nc2nc3ccccc3[nH]2)c1	64% (active)	62.7% (active)	80.6% (active)	97.5% (active)	84.3% (active)	83% (active)		
CCCCC(=O)NC(c1ccc(OC)cc1)c1ccc2cccnc2c1O (centres undefined)	28.5%	14.8%	8.78%	17.3%	18.6%	27%		
NS(=O)(=O)c1ccc(Sc2nc3ccccc3s2)c([N+](=O)[O-])c1	53.3% (active)	27.4%	78.7% (active)	75.3% (active)	67.5% (active)	55.2% (active)	33%	58.3% (active)
COC(=O)/C=C/C(=O)Nc1cccc(C(F)(F)F)c1	4.81%	6.7%	46.8% (active)	46.6% (active)	58.7% (active)	28.6%	25.8%	20.4%
